We go through 20 compounds from the supplement of paper PMC12808144.

One assay deals with Mel-DCC-11-R. The assay can be described thus: cell viability relative to DMSO control (fraction of DMSO control); higher = less cytotoxic, active = 0.8 or less. The note with it: 1 µM; 120 h; vemurafenib co-treatment 0 µM. The procedure: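 Same 315-drug TargetMol library at 1 µM in duplicate, 120 h, ATPlite luminescence normalised to DMSO controls, on the vemurafenib-resistant subline Mel-DCC-11-R cultured alone or with 8 µM vemurafenib co-treatment (Mel-DCC-11-R + V).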
For the compound `CC1CCC(C(C)C)C(O)C1` (racemic) [DL-Menthol], the cell viability is 1.07 (inactive).
On to `Cn1cnc2c(F)c(Nc3ccc(Br)cc3F)c(C(=O)NOCCO)cc21` [Binimetinib], for which the cell viability is 0.664 (active).
Same read-out and setting: next, `CNC(=O)c1cc(Oc2ccc(NC(=O)Nc3ccc(Cl)c(C(F)(F)F)c3)cc2)ccn1.Cc1ccc(S(=O)(=O)O)cc1` [Sorafenib tosylate]: 1.02 (inactive); `CO[C@H]1C[C@@H]2CC[C@@H](C)[C@@](O)(O2)C(=O)C(=O)N2CCCC[C@H]2C(=O)O[C@H]([C@H](C)C[C@@H]2CC[C@@H](OC(=O)C(C)(CO)CO)[C@H](OC)C2)CC(=O)[C@H](C)/C=C(\C)[C@@H](O)[C@@H](OC)C(=O)[C@H](C)C[C@H](C)/C=C/C=C/C=C/1C` [Temsirolimus]: 1.53 (inactive); `CC(=O)O[C@H]1C(=O)[C@]2(C)[C@@H](O)C[C@H]3OC[C@@]3(OC(C)=O)[C@@H]2[C@@H](OC(=O)c2ccccc2)[C@]2(O)C[C@H](OC(=O)[C@H](O)[C@@H](NC(=O)c3ccccc3)c3ccccc3)C(C)=C1C2(C)C` [Paclitaxel]: 1.06 (inactive).
Regarding `COC(=O)N[C@@H](C)CNc1nccc(-c2cn(C(C)C)nc2-c2cc(Cl)cc(NS(C)(=O)=O)c2F)n1` [Encorafenib], the cell viability was 0.802 (inactive).
`Nc1c2ccccc2nc2ccccc12` [Aminacrine]: the cell viability is 1.26 (inactive).
For the compound `Cl.N=C1CCCN1Cc1[nH]c(=O)[nH]c(=O)c1Cl.O=c1[nH]c(=O)n([C@H]2C[C@H](O)[C@@H](CO)O2)cc1C(F)(F)F.O=c1[nH]c(=O)n([C@H]2C[C@H](O)[C@@H](CO)O2)cc1C(F)(F)F`, the cell viability is 1.23 (inactive).
As to `CC(O)(P(=O)(O)O)P(=O)(O)O` [Etidronate], the cell viability is 1.12 (inactive).
With `O=[N+]([O-])c1cncn1CCN1CCOCC1` [Nimorazole], the cell viability was 1.02 (inactive).
Take `CCN1CCN(Cc2ccc(Nc3ncc(F)c(-c4cc(F)c5nc(C)n(C(C)C)c5c4)n3)nc2)CC1` [Abemaciclib]: the cell viability was 1.38 (inactive).
As to `O=C(O)C1CSCN1` (stereo not given) [Thioproline], the cell viability is 0.893 (inactive).
For the compound `CC[C@@H]1C(=O)N(C)c2cnc(Nc3ccc(C(=O)N[C@H]4CC[C@H](N5CCN(CC6CC6)CC5)CC4)cc3OC)nc2N1C(C)C` [Volasertib], the cell viability was 1 (inactive).
In the case of `Nc1nc([O-])c2c(CCc3ccc(C(=O)N[C@@H](CCC(=O)[O-])C(=O)[O-])cc3)c[nH]c2n1.[Na+].[Na+]` [Pemetrexed disodium], the cell viability was 0.818 (inactive).
Regarding `Cc1nc(Nc2ncc(C(=O)Nc3c(C)cccc3Cl)s2)cc(N2CCN(CCO)CC2)n1.O` [Dasatinib monohydrate], the cell viability is 1.65 (inactive).
Turning to `CN(C)C/C=C/C(=O)Nc1cc2c(Nc3ccc(F)c(Cl)c3)ncnc2cc1O[C@H]1CCOC1.O=C(O)/C=C\C(=O)O.O=C(O)/C=C\C(=O)O` [Afatinib Dimaleate], the cell viability is 1.03 (inactive).
As to `CS(=O)(=O)c1ccc(C(=O)Nc2ccc(Cl)c(-c3ccccn3)c2)c(Cl)c1` [Vismodegib], the cell viability was 0.807 (inactive).
Consider `CCCCCCCCCCCCCC(=O)[O-].CCCCCCCCCCCCCC(=O)[O-].N[C@@H]1CCCC[C@H]1N.[Pt+2]` [Miriplatin], for which the cell viability was 1.04 (inactive).
As to `COC(=O)[C@]12CCC(C)(C)C[C@H]1[C@H]1C(=O)C=C3[C@@]4(C)C=C(C#N)C(=O)C(C)(C)[C@@H]4CC[C@@]3(C)[C@]1(C)CC2` [Bardoxolone Methyl], the cell viability is 0.833 (inactive).
For `CN(C)c1nc(N(C)C)nc(N(C)C)n1` [Altretamine], the cell viability was 0.973 (inactive).

The assay is the same for the next values; noted with them: 1 µM; 120 h; vemurafenib co-treatment 8 µM.
Turning to `CC1CCC(C(C)C)C(O)C1` (racemic) [DL-Menthol], the cell viability is 1.08 (inactive).
`Cn1cnc2c(F)c(Nc3ccc(Br)cc3F)c(C(=O)NOCCO)cc21` [Binimetinib]: the cell viability is 0.406 (active).
Consider `CNC(=O)c1cc(Oc2ccc(NC(=O)Nc3ccc(Cl)c(C(F)(F)F)c3)cc2)ccn1.Cc1ccc(S(=O)(=O)O)cc1` [Sorafenib tosylate], for which the cell viability is 1.1 (inactive).
For the compound `CO[C@H]1C[C@@H]2CC[C@@H](C)[C@@](O)(O2)C(=O)C(=O)N2CCCC[C@H]2C(=O)O[C@H]([C@H](C)C[C@@H]2CC[C@@H](OC(=O)C(C)(CO)CO)[C@H](OC)C2)CC(=O)[C@H](C)/C=C(\C)[C@@H](O)[C@@H](OC)C(=O)[C@H](C)C[C@H](C)/C=C/C=C/C=C/1C` [Temsirolimus], the cell viability was 0.786 (active).
The same measure, in the same setting: next, `CC(=O)O[C@H]1C(=O)[C@]2(C)[C@@H](O)C[C@H]3OC[C@@]3(OC(C)=O)[C@@H]2[C@@H](OC(=O)c2ccccc2)[C@]2(O)C[C@H](OC(=O)[C@H](O)[C@@H](NC(=O)c3ccccc3)c3ccccc3)C(C)=C1C2(C)C` [Paclitaxel]: 0.526 (active).
For `COC(=O)N[C@@H](C)CNc1nccc(-c2cn(C(C)C)nc2-c2cc(Cl)cc(NS(C)(=O)=O)c2F)n1` [Encorafenib], the cell viability is 0.74 (active).
In the case of `Nc1c2ccccc2nc2ccccc12` [Aminacrine], the cell viability was 1.2 (inactive).
For `Cl.N=C1CCCN1Cc1[nH]c(=O)[nH]c(=O)c1Cl.O=c1[nH]c(=O)n([C@H]2C[C@H](O)[C@@H](CO)O2)cc1C(F)(F)F.O=c1[nH]c(=O)n([C@H]2C[C@H](O)[C@@H](CO)O2)cc1C(F)(F)F`, the cell viability is 1.1 (inactive).
Turning to `CC(O)(P(=O)(O)O)P(=O)(O)O` [Etidronate], the cell viability is 0.981 (inactive).
On to `O=[N+]([O-])c1cncn1CCN1CCOCC1` [Nimorazole], for which the cell viability was 1.08 (inactive).
Consider `CCN1CCN(Cc2ccc(Nc3ncc(F)c(-c4cc(F)c5nc(C)n(C(C)C)c5c4)n3)nc2)CC1` [Abemaciclib], for which the cell viability is 0.669 (active).
In the case of `O=C(O)C1CSCN1` (stereo not given) [Thioproline], the cell viability was 1.08 (inactive).
As for `CC[C@@H]1C(=O)N(C)c2cnc(Nc3ccc(C(=O)N[C@H]4CC[C@H](N5CCN(CC6CC6)CC5)CC4)cc3OC)nc2N1C(C)C` [Volasertib], the cell viability was 0.664 (active).
Still for that read-out and setting: as for `Nc1nc([O-])c2c(CCc3ccc(C(=O)N[C@@H](CCC(=O)[O-])C(=O)[O-])cc3)c[nH]c2n1.[Na+].[Na+]` [Pemetrexed disodium], the figure is 0.881 (inactive).
As to `Cc1nc(Nc2ncc(C(=O)Nc3c(C)cccc3Cl)s2)cc(N2CCN(CCO)CC2)n1.O` [Dasatinib monohydrate], the cell viability was 1.54 (inactive).
On to `CN(C)C/C=C/C(=O)Nc1cc2c(Nc3ccc(F)c(Cl)c3)ncnc2cc1O[C@H]1CCOC1.O=C(O)/C=C\C(=O)O.O=C(O)/C=C\C(=O)O` [Afatinib Dimaleate], for which the cell viability is 0.766 (active).
For `CS(=O)(=O)c1ccc(C(=O)Nc2ccc(Cl)c(-c3ccccn3)c2)c(Cl)c1` [Vismodegib], the cell viability was 0.892 (inactive).
Take `CCCCCCCCCCCCCC(=O)[O-].CCCCCCCCCCCCCC(=O)[O-].N[C@@H]1CCCC[C@H]1N.[Pt+2]` [Miriplatin]: the cell viability is 1.03 (inactive).
Regarding `COC(=O)[C@]12CCC(C)(C)C[C@H]1[C@H]1C(=O)C=C3[C@@]4(C)C=C(C#N)C(=O)C(C)(C)[C@@H]4CC[C@@]3(C)[C@]1(C)CC2` [Bardoxolone Methyl], the cell viability was 0.578 (active).
As to `CN(C)c1nc(N(C)C)nc(N(C)C)n1` [Altretamine], the cell viability is 0.92 (inactive).
